Over roughly 35,000 sequences, “fluorescence intensity (a.u.)” has its median near 10,000; the highest 2% begin near 52,000. Shown is part of a subset that was picked to be rich in the highest values.

This test addresses T1, OsWOX13 (Oryza sativa, UniProt Q5QMM3 1-267).
T1 sequence: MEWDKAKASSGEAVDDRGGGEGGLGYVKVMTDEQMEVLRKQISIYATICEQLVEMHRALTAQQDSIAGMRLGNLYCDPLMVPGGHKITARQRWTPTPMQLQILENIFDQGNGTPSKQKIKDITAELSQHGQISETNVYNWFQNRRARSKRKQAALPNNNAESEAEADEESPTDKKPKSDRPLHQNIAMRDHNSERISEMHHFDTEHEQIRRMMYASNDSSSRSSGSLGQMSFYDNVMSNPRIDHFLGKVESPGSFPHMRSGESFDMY
In words: protein-binding microarray (RPBM); PBS, 2% BSA, 51.3 ng/ul salmon testes DNA, 50 uM zinc acetate, 200 nM TF, 25 C, 1 h; high values mean tight binding. The settings on record: protein: recombinant; tags: N-terminal polyhistidine and DsRed monomer fusion (pET32a); label: CyDye5-dUTP incorporated in the synthesized complementary strand; 3' TTTTT single-stranded linker to array surface; dsDNA, one strand shown. In a few lines:
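A custom Agilent array was converted to double-stranded form by primer extension with Cy5-dUTP and blocked with 2% BSA. Protein at 200 nM in PBS with 2% BSA, salmon testes DNA and 50 µM zinc acetate was applied for 1 h at 25 °C, followed by washing. The proteins were polyhistidine–DsRed N-terminal fusions of transcription factors, expressed in E. coli BL21-CodonPlus and Ni–NTA-purified. The binding signal is per-feature fluorescence intensity (arbitrary units) from an Axon 4000B scanner.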
For the sequence “CAAGAACCAATAATTTGCAAACTGTAGGGCACAGTTCGATCGGAGTCACCTAGTGCAG”, the binding signal is 6920 fluorescence intensity (a.u.).
Consider “GTCTCTTTGAAATTGAAATTGGGCCTCATTTAGTCTGTTACGGAGTCACCTAGTGCAG”, for which the binding signal is 3500 fluorescence intensity (a.u.).
Turning to “TTTTCCATCACATTAACCTGTCATACACACAAAACTTTTCCGGAGTCACCTAGTGCAG”, the binding signal is 4820 fluorescence intensity (a.u.).
In the case of “ACAATCAATCAATCTTGCTTTCCATTCAAAGTCTTCATTTCGGAGTCACCTAGTGCAG”, the binding signal is 35000 fluorescence intensity (a.u.).
With “AATGTGAGCATGTGATTTAAATTTGAGAAAATTCAACTTGCGGAGTCACCTAGTGCAG”, the binding signal was 3660 fluorescence intensity (a.u.).
Regarding “GTCCTATTTGACGCTTTGATTAGACAACGCTTTGTCAATTCGGAGTCACCTAGTGCAG”, the binding signal was 12900 fluorescence intensity (a.u.).
Consider “CGCTTGATCTGGGGTGGGGTCGCGAGTGGTGGAGGAGGTGCGGAGTCACCTAGTGCAG”, for which the binding signal was 3600 fluorescence intensity (a.u.).
With “TGTTGACAAAATTAGCTGTTGCAACGCATACAGACTTCAACGGAGTCACCTAGTGCAG”, the binding signal is 7410 fluorescence intensity (a.u.).
The same measure for “CCCTAATTATGGTACGTGTTGATCGTGCCACTTCTTCCTCCGGAGTCACCTAGTGCAG”: 39500 fluorescence intensity (a.u.); for “TTAGATAAAATTAATTTGTCTTGCTTTTGTAGGCTGCAGACGGAGTCACCTAGTGCAG”: 27700 fluorescence intensity (a.u.); for “CTGGATGATTGGATTGATTATGGACAGATTTAAATTTGCTCGGAGTCACCTAGTGCAG”: 65500 fluorescence intensity (a.u.).
Take “AAACCTAATTAATCATGCGCAAATGGCTTTCTTGTTTTGCCGGAGTCACCTAGTGCAG”: the binding signal was 22900 fluorescence intensity (a.u.).
Take “ATAAAATGTAAATTATGCTTAAAATGCTTTTAGTGATAAACGGAGTCACCTAGTGCAG”: the binding signal was 4750 fluorescence intensity (a.u.).
With “AATTAATCATGCAATAAAACAAATTTCGTTTTGCGTGCTACGGAGTCACCTAGTGCAG”, the binding signal was 6310 fluorescence intensity (a.u.).
For the sequence “TGCTAATGATGGATTAATTAAGCTTAATAAATTCATCTCGCGGAGTCACCTAGTGCAG”, the binding signal was 53700 fluorescence intensity (a.u.).
With “ATGTATTTGCTATTAAATTAATTATAGATGATTTAGAGCTCGGAGTCACCTAGTGCAG”, the binding signal was 16300 fluorescence intensity (a.u.).
As for “TGATTTAATTAATTAATTAATGGCCTTGTTATTGGATGCTCGGAGTCACCTAGTGCAG”, the binding signal was 47100 fluorescence intensity (a.u.).
As for “ATGTGCTAATGATGGATTAATTACGCTTAATAAATTCGTCCGGAGTCACCTAGTGCAG”, the binding signal was 28000 fluorescence intensity (a.u.).
Turning to “ACTGATTAGTGGATATGCTTTATATATGTAATTAGGATGCCGGAGTCACCTAGTGCAG”, the binding signal was 53000 fluorescence intensity (a.u.).
Regarding “GTTTGATTGCTTAATTAATTTCCAAATGCGCAATCATGCACGGAGTCACCTAGTGCAG”, the binding signal was 64800 fluorescence intensity (a.u.).
In the case of “TACACTGATTAGTGGATGATGATATAGTATCTTTGTATGTCGGAGTCACCTAGTGCAG”, the binding signal was 45600 fluorescence intensity (a.u.).
For “TTGCTAATGACGGATTAATTATGCTTAATAAATTCATCTCCGGAGTCACCTAGTGCAG”, the binding signal is 20600 fluorescence intensity (a.u.).
The same measure for “TGAGTGATGACAGTAAGTAACTGAATCTGCTGAGTTCTGACGGAGTCACCTAGTGCAG”: 6590 fluorescence intensity (a.u.); for “TCTCATCAATTGAATGGATATTATATTTTAATGTGTTCAGCGGAGTCACCTAGTGCAG”: 8660 fluorescence intensity (a.u.).
Next, “GCTATGATTGTCTTTAGGGTATCTAATAATTGTGGTTTGACGGAGTCACCTAGTGCAG”: 21700 fluorescence intensity (a.u.); “ACCAAACGCCTTGATTGAAACCATCGATATACATATGTAACGGAGTCACCTAGTGCAG”: 34900 fluorescence intensity (a.u.); “GAAAATGTTCCATCTGATTATAAATTATTATATTTTGGGACGGAGTCACCTAGTGCAG”: 4000 fluorescence intensity (a.u.).
For the sequence “TGAAAGTAATTTGATGCTATAAGTCAAAGTTAAAGAGATGCGGAGTCACCTAGTGCAG”, the binding signal was 3500 fluorescence intensity (a.u.).
Consider “GTTGCAGATTGAGAGCCAAAGACATTATCTTGATTCTATCCGGAGTCACCTAGTGCAG”, for which the binding signal is 13100 fluorescence intensity (a.u.).
In the case of “CAATGGTAAATTTATCCAGTCCAAAGTGAAAATATATGGTCGGAGTCACCTAGTGCAG”, the binding signal was 3960 fluorescence intensity (a.u.).
In the case of “CCCCATCTGTATTTTAAATTTATATCCGCCACTGATTGTACGGAGTCACCTAGTGCAG”, the binding signal was 4240 fluorescence intensity (a.u.).
Next, “GGCAGTGACTAATTAACCTCACGGATGACAGGCGGCGAAACGGAGTCACCTAGTGCAG”: 10300 fluorescence intensity (a.u.); “ATATATAATCATTGATCTTAATTATTGAGTGTCAGTAGTACGGAGTCACCTAGTGCAG”: 24400 fluorescence intensity (a.u.).
Regarding “ACCATCATCAATTGATAGTTCTTGTTTCTCTAGTAGTAAGCGGAGTCACCTAGTGCAG”, the binding signal was 9360 fluorescence intensity (a.u.).
Next, “ATTAAATTTGAAAATTTATTAAATTGTGCTGATAAGTCAACGGAGTCACCTAGTGCAG”: 14500 fluorescence intensity (a.u.); “GGGTGCTGAAATTGATATACGATCAATTGTTGTCGGTGATCGGAGTCACCTAGTGCAG”: 14000 fluorescence intensity (a.u.).
For “CATTTGATTTTCGGTCTGATTTTGTTATTTCACTGGCAATCGGAGTCACCTAGTGCAG”, the binding signal is 24300 fluorescence intensity (a.u.).
With “TACCCATCACCAAAATTACCATAAACACAACATACTTAGGCGGAGTCACCTAGTGCAG”, the binding signal is 4380 fluorescence intensity (a.u.).
As to “CTTGACAGGCACCGTGATACTTGGGTTCTTGATATAACTGCGGAGTCACCTAGTGCAG”, the binding signal was 34400 fluorescence intensity (a.u.).
For “ATTAACCATAACCTAATTTGGATAAGCCGACATGGATCGGCGGAGTCACCTAGTGCAG”, the binding signal is 8230 fluorescence intensity (a.u.).
In the case of “TAATAGATAGATAGATAGATAGATAGATTAGTAATTTAGACGGAGTCACCTAGTGCAG”, the binding signal is 30600 fluorescence intensity (a.u.).
As for “CAGAATTGAGAGTTCACATATCCTCAGTGGTCAGAGTTCACGGAGTCACCTAGTGCAG”, the binding signal was 6100 fluorescence intensity (a.u.).

The values are drawn from paper PMC7819943, “Rice protein-binding microarrays: a tool to detect cis-acting elements near promoter regions in rice”.
